From the supplement of paper PMC10338343
± gives the standard deviation.

Assays:
[1] = tested on: MILI (PIWIL2) piRISC loaded with L1MC piRNA (26 nt); experiment: pre-steady-state target cleavage rate (min^-1); guide: L1MC piRNA 5'p-UAACUAAAUACUAUGCAAGCUGUAGG; higher = faster piRNA-guided slicing of the target; conditions: auxiliary factor: 500 nM mouse GTSF1
Summary of the method: (§1)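 Cleave-'n-Seq: 1 nM active affinity-purified piRISC with one synthetic guide and 0.1 nM transcribed, DNA-blocked target RNA library were mixed, with or without 500 nM GTSF1 partner protein, in HEPES–potassium acetate buffer at 33 °C for 0–8 or 0–960 min. Uncleaved targets were sequenced and normalised to depth and to weakly complementary targets, three trials were pooled, and k3 was capped at 0.0001 min^-1. The pre-steady-state cleavage rate was fitted […].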

[2] = tested on: EfPiwi piRISC loaded with L1MC piRNA (26 nt); experiment: pre-steady-state target cleavage rate (min^-1); auxiliary factor: 500 nM Ephydatia muelleri Gtsf1; guide: L1MC piRNA 5'p-UAACUAAAUACUAUGCAAGCUGUAGG; MIWI and MILI are mouse PIWI proteins and EfPiwi is from a freshwater sponge; tags in brackets are library labels; higher = faster piRNA-guided slicing of the target
Summary of the method: as §1

Sequence | pre-steady-state target cleavage rate [1] | pre-steady-state target cleavage rate [2]
UCCUGCUACAGCUUCCAUAGUAUUUAGUUA | 0.0846 ± 0.028 | 0.00342 ± 0.0012
UCCUCCUACAGCUUGCUUAGUAUUAAGUUA | 0.116 ± 0.018 | 0.00459 ± 0.0031
UCCUGGAACAGCUUGCAUAGUAUUUCGUUA | 0.0829 ± 0.02 | 0.0025 ± 0.0013
UCCUGGUACUGCUUGCAUAGUAUUUACAAA | 0.00977 ± 0.0049 | 0.00278 ± 0.0027
UCCUCCUACAGCUUGCAUAGUAAAUACAAA | 0.0608 ± 0.018 | 0.00363 ± 0.003
UCCUGGAUGUCCUUGCAUAGUAUUUAGAUUA | 0.101 ± 0.022 | 0.00316 ± 0.003
UCCUGCUACAGCUUGCAUAGAAUUUUGUUA | 0.06 ± 0.013 | 0.00457 ± 0.0019
UCCUGCUACAGCUUGCAUAGUAUUUACAUA | 0.157 ± 0.041 | 0.0023 ± 0.0023
UCCUGCUAGAGCUUGCAUAGUAUUUAGUAA | 0.161 ± 0.023 | 0.00419 ± 0.0014
UCCUGGAUGAGCUUGCAUAGUAAAUAGUUA | 0.114 ± 0.015 | 0.00329 ± 0.0025
